# FMDV antiviral: High Throughput Screening for Foot and Mouth Disease Virus Antivirals | FMDV antiviral cell-based qHTS | Potency, µM (series often up to 57.9 µM), for the others: top-dose activity change, negative = inhibition, actives largely listed as inhibitors | 1.2% of 410,000 active | AID 1159524, 2015; calls by dose curve; tested in HEK293T cells; also: read-out not given here; potency is read from the fitted curve at half-maximal effect; nearly all actives have a fitted effect of over 45% in size
# VACV Venus inh: qHTS for Stage-Specific Inhibitors of Vaccinia Orthopoxvirus: Venus Reporter Primary qHTS; Vaccinia virus Venus reporter expression, fluorescence; Potency, µM (titrated, usually from 36.5 µM), for inactives: at the highest dose activity change, negative = inhibition, hits mostly inhibitors; 0.46% of 330,000 active; AID 720580, 2013; calls by dose curve; tested in A549 cells; also: potency is read from the fitted curve at half-maximal effect; nearly all actives have a fitted effect of over 30% in size
# HCV inh: qHTS Assay for Inhibitors of Hepatitis C Virus (HCV) | Huh7.5.1 HCVcc-Cre infection, luciferase reporter, 44 h | Potency, µM (highest dose often 41.8 µM), for inactives: top-dose activity change, negative = inhibition, usual class: inhibitors | 3.4% of 340,000 active; active = well fitted inhibition curve with a large enough effect; inconclusive = small, poorly fitted or top-dose-only effect, or another doubt; inactive = no such curve, though single readings can be large or run the other way; also: potency is read from the fitted curve at half-maximal effect
#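 1,000 cells/well; 4 h culture; + compound; + HCVcc-Cre (~0.5 moi); 44 h; luciferase substrate, RT 15 min; read 15 sec.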
# VACV mCherry inh: qHTS for Stage-Specific Inhibitors of Vaccinia Orthopoxvirus: mCherry Reporter Primary qHTS; Potency, µM (highest dose often 36.5 µM), for inactives: at the top dose activity change, negative = inhibition, usual class: inhibitors; 0.63% of 310,000 active; Vaccinia virus mCherry reporter infection, fluorescence; calls by dose curve; tested in A549 cells; also: potency is read from the fitted curve at half-maximal effect; nearly all actives have a fitted effect of over 35% in size
# HCMV antiviral: qHTS Assay for inhibitors of the human cytomegalovirus (HCMV); HFF cells, HCMV-luciferase reporter, 72 h; stronger effect = lower value; activity change, negative = inhibition, % at 57.5 µM; 4.5% of 410,000 active; in the data active = activity change below about -60%; inconclusive = no clear call, values can overlap the other calls; inactive = above about -39%
#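 HFF cells seeded 16 h at 37C, treated with compounds, infected with luciferase-reporter HCMV at MOI 1 PFU/cell; luciferase read at 72 h post infection, normalized to buffer-only and Salinomycin controls.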
# * marks the source's active call; other numbers are inactive results; i = inactive; ? = inconclusive; / = no result given; ! = not active in a repeat; [ ] = another dose, or the depositor's remark. Shown are actives, neighbours in structure and some others; about 7.3% of the full set was active somewhere. % is scaled to controls: 0 for no effect and ±100 for the full control effect.
SMILES,FMDV antiviral,VACV Venus inh,HCV inh,VACV mCherry inh,HCMV antiviral
C=CCc1cccc(/C=N/NC(=O)CCC(=O)Nc2ccc(F)cc2)c1O,-18%,?,?,?,-84*
Cc1ccc(S(=O)(=O)N2CCN(c3nc(-c4cncnc4)nc4ccccc34)CC2)cc1,/,-12%,/,i,/
CCc1cc(=O)n2[nH]c(C)c(-c3ccccc3OC)c2n1,-16%,-7%,-13%,-4%,4
CC(C)CC(=O)/C(=C\c1ccc(Cl)cc1Cl)n1cncn1,7.9µM*,13µM*,?,?,/
COc1ccc(-c2nc3c(c(SCC(=O)Nc4cccc(O)c4)n2)Cc2c(CO)cnc(C)c2O3)cc1,-17%,-9%,?,-5%,-63*!
CN1CC(=O)N(CC(=O)Nc2cccc(C#N)c2)c2ccccc2C1=O,-20%,-1%,/,5%,-3
Oc1ccc(C[C@H]2CNC(=S)N2CC2CCCN2C[C@H](Cc2ccc(O)cc2)N2C[C@H](Cc3ccc(O)cc3)N(CC3CCCCCC3)C2=S)cc1 (some centres not stated),?,?,?,?,-67*
C#CCN(C[C@H]1[C@H](OC(=O)Nc2c(C)noc2C)[C@H](OC(=O)Nc2c(C)noc2C)C[C@@H](C(=O)OC)[C@H]1C(=O)OC)S(=O)(=O)c1ccc(C)cc1,32µM*,-15%,/,-4%,-2
Oc1c(C(Nc2cccnc2)c2ccccc2F)ccc2cccnc12 (configuration not stated),/,?,/,10µM*,/
Cc1nn(Cc2ccccc2)c(C)c1C=C1C(=O)NC(=S)NC1=O,14µM*,-3%,16%,i,-1
C(=Nc1cccnc1)c1ccc2ccccc2n1,/,-4%,/,23%,/
CCn1nc(-c2ccccc2)c2nc3ccccc3nc21,?,-17%,-12%,/,-60*
Cn1c(-c2cccnc2)cc2cnc(Nc3ccc4c(c3)OCO4)cc21,/,/,/,/,22
COc1ccc(CCn2c(-c3ccco3)nc3ccccc3c2=O)cc1OC,32µM*,-10%,?,-13%,7
COCCC(=O)NCC1Cc2cc(Cl)cc(-c3ccc4[nH]ccc4c3)c2O1 (configuration not stated),1%,-4%,/,-9%,/
Cc1cccc(NC(=O)CN2CCN(C(=O)CN3C(=O)NC4(CC(C)CC(C)(C)C4)C3=O)CC2)c1C (configuration not stated),-29%,/,?,/,0
CCCCc1nc2ccccc2c(=O)n1-c1ccccc1[N+](=O)[O-],-24%,-5%,-10%,-23%,-15
O=[N+]([O-])c1c(Nc2cccc(O)c2)cc(Cl)c2nonc12,22µM*,?,?,?,-102*
COc1ccc(N2C(=O)NC3CC2(C)Oc2ccccc23)cc1OC (configuration not stated),-12%,?,-18%,/,-62*
Cc1ccc(S(=O)(=O)NCC2CCC(C(=O)NCCc3ccc(Cl)cc3)CC2)cc1 (configuration not stated),-10%,4%,/,0%,31
C=CCNC(=S)NNC(=O)C(CCC(C)C)CC(C)(C)O (configuration not stated),21%,-4%,-10%,-16%,-107*
CCC(=O)n1nc(NCc2ccc(OC)c(OC)c2)nc1NCc1ccc(OC)c(OC)c1,18µM*,?,?,/,-27
COc1ccc(C(C)=O)cc1COC(=O)c1c(C)noc1C,0%,/,10µM*,/,29
Cc1nn(-c2ccccc2)c(N2CCCC2)c1/C=N/NC(=O)c1cc(-c2ccccn2)nc2ccccc12,-7%,-27%,4µM*,-4%,79
O=C(Nn1c(-c2ccc(Br)cc2)nc2ccccc2c1=O)c1ccncc1,-11%,-2%,4%,0%,-15
SMILES,FMDV antiviral,VACV Venus inh,HCV inh,VACV mCherry inh,HCMV antiviral
COc1cccc(N2C(=O)CN(Cc3ccc(OC)c(OC)c3)C2=S)c1,-20%,-4%,-21%,i,43
COC(=O)C1=C(c2ccccc2OCc2ccccc2)C[C@@H]2CC[C@H]1N2C(=O)NCc1ccc(C(C)(C)C)cc1,-22%,?,?,-4%,-16
CNc1cc(Cl)c2nonc2c1[N+](=O)[O-],13µM*,?,?,-27%,-99*
O=C(c1nn2c(C(F)(F)F)cc(-c3ccccc3)nc2c1Cl)N1CCN2CCCC2C1 (configuration not stated),-2%,-28%,11µM*,?,-61*
COc1cccc(-c2nn(C)c3sc(C(=O)NCc4ccc(C)o4)cc23)c1,-9%,?,2.8µM*,?,14
COc1ccc2c(c1)[nH]c1c(N3CCSCC3)ncnc12,25µM*,-25%,-82%,?,?
CCCc1nc2cccnc2n1C1CCN(C(=O)CC2NC(=O)c3ccccc32)CC1 (configuration not stated),-14%,-10%,/,-13%,/
Cc1cc(-c2cc(F)cc3c2OC(CNC(=O)[C@@H]2CCC(=O)N2)C3)ccc1F (some centres not stated),0%,9%,/,-7%,/
O=[N+]([O-])c1ccc(N=Nc2ccc(O)cc2O)cc1,10%,?,?,?,-99*
C[C@H](NC(=O)C[C@@H]1C[C@@H]2c3cc(NC(=O)C4CCC4)ccc3O[C@@H]2[C@@H](CO)O1)c1ccccc1,/,/,/,/,-18
CCCNC(=O)c1ccc2c(=O)c(O)c(-c3ccc(C)cc3)[nH]c2c1,-23%,?,-20%[8.37 µM],13µM*,-30
COc1ccc(CC(=O)Nc2sc3c(c2C(=O)Nc2ccc(C)cc2)CCCCC3)cc1,9%,-7%[7.34 µM],/,-9%[7.34 µM],?
CC[C@@H](C)CCCCC(=O)N[C@@H](CCNCS(=O)(=O)O)C(=O)N[C@H](C(=O)N[C@@H](CCNCS(=O)(=O)O)C(=O)N[C@H]1CCNC(=O)[C@H]([C@@H](C)O)NC(=O)[C@H](CCNCS(=O)(=O)O)NC(=O)[C@H](CCNCS(=O)(=O)O)NC(=O)[C@H](CC(C)C)NC(=O)[C@@H](CC(C)C)NC(=O)[C@H](CCNCS(=O)(=O)O)NC1=O)[C@@H](C)O,-2%,-10%,/,-15%,/
O=C(CC1N=C2c3ccccc3N=C(SCC(=O)Nc3cccc(C(F)(F)F)c3)N2C1=O)NCc1cccs1 (configuration not stated),-17%,1%,/,7%,-16
N#C[C@@H](c1ccccc1)C1CCN(C(=O)c2ccco2)CC1,/,/,/,/,9
Cc1oc(C(C)(C)C)cc1C(=O)NC(Cc1ccccc1)C(=O)O (configuration not stated),9%,4%,13%,-10%,-77*
Cc1c(C(=O)Nc2cccc(F)c2)oc2c1-c1nn(Cc3c(F)cccc3Cl)cc1CC2,-6%,-9%,/,-22%,2
O=C(CSc1nc2ccccc2n1CCc1ccccc1)N1CCOCC1,-3%,1%,16%,i,-68*
COc1ccc(CNC(=O)Cn2nc(N3CCN(c4ccccc4)CC3)ccc2=O)c(OC)c1,-20%,0%,/,-8%,-31
COCCn1c(=O)c(-c2ccc(OC)cc2)nc2cnc(N3CCN(C)CC3)nc21,1%,/,/,/,/
CCC1CN(C(=O)NCc2cccc(OC)c2)c2cc(Cl)ccc2O1 (configuration not stated),0%,-3%,5.6µM*,4%,-18
Cc1nn(-c2ccccc2)c(Cl)c1/C=C(\C#N)C(=O)NC(C)C,25µM*,5%,?,-3%,?
O=C1CCCN1CCCN=c1c([N+](=O)[O-])nn(-c2ccc(Cl)cc2)n1O,1%,?,11µM*,?,-27
CCc1cccc(CC)c1NC(=O)C(Cc1ccccc1)NS(=O)(=O)c1cccc2nsnc12 (configuration not stated),12%,-8%,/,-11%,-9
